# Peg3 prom inh-1 – Peg3 promoter-driven luciferase inhibitors, primary screen, cell-based, HeLa, luciferase luminescence | AID 588405, 2011 | HeLa PEG-Prom luciferase reporter, overnight | inhibition, % at 20 µM | 360,000 compounds, 1.7% hits;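 active = inhibition of at least 50% at 20 µM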
# HIF-2a inh – HIF-2a reporter inhibitors, primary screen, luminescence, 786-0 RCC cells; 786-0 RCC cells HIF-2a reporter, luciferase luminescence, overnight; 360,000 compounds, 0.72% hits; inhibition, % at 18.8 µM;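 active = inhibition of the luminescence signal of 40% or more relative to plate controls, in a single-dose primary screen at 18.75 µM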
# CF NFkB inh – inhibitors of PAF-induced NF-kB signaling, primary screen, cell-based, GFP fluorescence, uHTS; AID 588850, 2011; KKLEB NF-kB-GFP reporter, GFP fluorescence overnight; 360,000 compounds, 0.86% hits; inhibition, % at 5 µM;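 active = at least 50% inhibition at 5 µM, scaled per plate between neutral and stimulator controls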;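 note: PAF is a Pseudomonas aeruginosa culture filtrate used as stimulus; plate controls were PAF-stimulated DMSO wells for no effect and unstimulated DMSO wells for full effect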
# LMP1 NFkB inh – EBV LMP1-driven NF-kappaB luciferase reporter inhibitors, primary screen, cell-based, luminescence, single point; LMP1-induced NF-kappaB luciferase reporter cells; inhibition, % at 12.5 µM; 350,000 compounds, 0.69% hits; in the data active = inhibition above about 41%;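 note: 0% = neutral control wells and 100% = reference inhibitor control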
# TRPM1 prom inh – inhibitors of MITF-dependent TRPM1 promoter reporter, primary screen, cell-based, SK-MEL-5, single point, luciferase | SK-MEL-5 TRPM1 promoter luciferase, 24 h | inhibition, % at 12.5 µM | 330,000 compounds, 0.83% hits | AID 488899, 2010;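 active = mean inhibition across replicates of 60% or more, whatever share of single replicates reaches that level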
# KKLEB cytotox – cytotoxicity in KKLEB CF airway cells, primary screen, cytotoxicity control for CF NF-kB inhibitor project, cell-based, uHTS, fluorescence assay plates; KKLEB CF airway cells viability, ATPlite luminescence, overnight; hits give low values; cells stimulated with P. aeruginosa culture filtrate; activity change (cytotoxicity), % at 5 µM; 360,000 compounds, 0.36% hits; AID 602141, 2011;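 active = corrected activity change at or below -50% at 5 µM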
# Peg3 prom inh-2 – Peg3 promoter reporter inhibitors, retest, confirmation, cell-based, HeLa, luciferase reporter, single concentration; AID 602417, 2012; 1,300 compounds, 84% hits; HeLa PEG-Prom luciferase reporter, luminescence, overnight; inhibition, % at 20 µM; shares compounds with Peg3 prom inh-1;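 active = at 20 µM dose, 40% or more inhibition averaged across four replicates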
# An asterisk follows results filed as active; / = no result given. Most compounds without a hit are left out; they make up all but 3% or so of the library.
SMILES,Peg3 prom inh-1,HIF-2a inh,CF NFkB inh,LMP1 NFkB inh,TRPM1 prom inh,KKLEB cytotox,Peg3 prom inh-2
Nc1nc2ccccc2n1/N=C/c1cccnc1,-19.9,-16.3,0.4,2.0,-2.0,1.8,/
COc1ccc(-c2cc(C(=O)N(C)Cc3ccccc3F)c3ccccc3n2)cc1OC,60.5*,3.0,19.4,16.8,4.9,-20.4,59.5*
COC(=O)C1=C(C)NC(=O)NC1c1cc(Cl)ccc1OC (configuration not stated),11.0,8.3,7.3,7.3,0.9,3.8,/
Cc1cc(C=C2C(=O)c3ccccc3C2=O)c(C)n1-c1ccccc1,69.1*,55.8*,-24.3,12.8,71.6*,-10.2,64.8*
O=C1N[C@@H](c2ccccc2)COC(=O)[C@@H](Cc2ccc(F)cc2)CC/C=C/C[C@H]1CC(=O)N(CCO)Cc1ccccc1,52.4*,-11.1,36.8,8.3,-2.1,-7.9,46.9*
O=C(c1cc(-c2ccccn2)nc2ccc(Cl)cc12)N1CCN(CCc2ccccc2)CC1,51.1*,16.5,4.1,-1.4,12.6,-17.6,35.6
FC(F)(F)c1nnc2c(Sc3ccccn3)nc3ccccc3n12,23.9,-45.2,47.1,-28.5,46.3,-9.8,/
O=C(/C=C/c1ccc2ccccc2n1)N1CCN(S(=O)(=O)c2ccccc2F)CC1,50.2*,34.7,35.8,5.2,29.5,-23.1,38.8
COc1ccc(NC(=O)c2cc(-c3ccccn3)nc3ccccc23)cc1S(=O)(=O)N(C)C,61.3*,-2.5,24.5,-4.8,14.4,5.8,54.5*
C[C@H](NS(=O)(=O)c1ccc(Cl)cc1)C(=O)OCC(=O)NCCc1ccc(S(N)(=O)=O)cc1,16.8,5.2,16.1,33.3,9.6,-2.7,/
Cc1cc(CSc2ccccc2)ccc1NC(=O)c1ccc(Br)cc1,53.9*,7.3,-11.0,1.2,3.7,11.0,22.7
Cn1c(=O)c(=O)n(C)c2cc(S(=O)(=O)CCC(=O)Nc3ccccc3C(F)(F)F)ccc21,-7.4,5.1,-15.9,-2.2,/,4.0,/
COc1cc(OC)c(OC)cc1CCC(C)NCCC(c1ccccc1)c1ccccc1 (configuration not stated),96.7*,3.6,5.2,-2.1,52.8,-10.9,88.1*
C[C@@H]1CN([C@H](C)CO)C(=O)c2cc(NC(=O)Nc3ccc(C(F)(F)F)cc3)ccc2O[C@H]1CN(C)Cc1ccc(Cl)c(Cl)c1,46.6,-14.9,-0.1,-27.3,49.8,-0.5,/
Cn1c2ccccc2c2ccc3c(c21)C(=O)C=CC3=O,104.5*,-12.1,33.0,7.6,89.3*,-12.4,100.7*
COc1cc(CNCc2ccccc2)cc(Cl)c1OC,3.7,-9.9,-3.7,3.7,-9.5,3.0,/
COc1cc(-c2cc(C(=O)N(C)Cc3ccccc3)c3ccccc3n2)cc(OC)c1OC,55.8*,9.5,-23.7,9.9,10.2,-5.2,52.4*
CN=c1scc(-c2ccc([N+](=O)[O-])cc2)n1/N=C/c1ccco1,-93.5,-95.0,-8.0,-8.0,-32.7,5.3,/
O=[N+]([O-])c1ccc(N2CCNCC2)cc1Sc1nc2ccccc2[nH]1,5.6,8.8,10.4,5.2,-4.8,-8.6,/
FC(F)(F)c1cc(Cl)c2nc(-c3ccccc3)c(Cc3ccccc3)n2c1,-1.0,-31.6,-0.7,/,/,-2.6,/
CC(C)CN1CCC1(C)C(=O)Nc1cc(-c2ccccc2)nn1C (configuration not stated),5.7,-12.7,3.8,/,/,-8.8,/
CC(C)N(C)c1ncnc2c1ncn2[C@H]1CN(Cc2cccs2)C[C@@H](CO)O1,9.7,1.1,4.1,/,/,0.3,/
